USP8 inh: inhibitors of human USP8 deubiquitinase. inhibition, % at 20 µM. actives 4.2% (n = 47,000). P40818. AID 1645853. purified USP8, Ub-rhodamine cleavage fluorescence, 30 min
USP10 inh: human USP10 deubiquitinase inhibition; purified USP10, Ub-rhodamine fluorescence, 60 min; actives 1.1% (n = 47,000); inhibition, % at 20 µM; Q14694
USP28 inh: human USP28 deubiquitinase inhibition. Q96RU2. purified USP28, Ub-rhodamine cleavage fluorescence, 30 min. inhibition, % at 25 µM. actives 3% (n = 47,000). AID 1645857
USP30 inh: inhibitors of human USP30 deubiquitinase. Q70CQ3. purified USP30, Ub-rhodamine cleavage fluorescence. inhibition, % at 25 µM. actives 5.3% (n = 47,000). AID 1645860
USP17 inh: human USP17-like deubiquitinase inhibition. actives 6.5% (n = 47,000). A8MUK1. purified USP17, Ub-rhodamine cleavage fluorescence, 3 h. inhibition, % at 50 µM
Target sequence (A8MUK1 whole entry, looked up): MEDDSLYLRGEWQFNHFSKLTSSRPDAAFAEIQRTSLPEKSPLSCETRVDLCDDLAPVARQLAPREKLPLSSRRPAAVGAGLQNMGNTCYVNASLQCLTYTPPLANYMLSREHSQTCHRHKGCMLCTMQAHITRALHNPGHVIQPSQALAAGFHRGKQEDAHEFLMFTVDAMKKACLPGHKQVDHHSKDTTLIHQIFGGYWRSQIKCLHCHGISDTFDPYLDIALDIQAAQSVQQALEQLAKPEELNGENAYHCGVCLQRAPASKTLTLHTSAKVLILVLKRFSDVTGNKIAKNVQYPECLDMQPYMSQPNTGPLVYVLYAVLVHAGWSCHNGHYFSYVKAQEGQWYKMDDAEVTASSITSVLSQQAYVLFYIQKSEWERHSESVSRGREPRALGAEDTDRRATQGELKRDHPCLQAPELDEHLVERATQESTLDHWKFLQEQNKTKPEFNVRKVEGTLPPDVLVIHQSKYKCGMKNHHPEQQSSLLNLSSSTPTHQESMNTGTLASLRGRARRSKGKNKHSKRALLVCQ
An asterisk follows results filed as active; . = no result given. An excerpt weighted towards active compounds, which were near 14% of everything screened. Cut-off read from the data, not from the text of the source: active = inhibition above about 30%; inactive = the rest.

SMILES	USP8 inh	USP10 inh	USP28 inh	USP30 inh	USP17 inh
Cn1cc(-c2noc(Cc3cccc(C(F)(F)F)c3)n2)ccc1=O	8.7	-0.6	79.1*	17.5	8.9
Cc1cccc(NC(=O)N2CCC(CC(=O)N3CCCCC3)CC2)c1	8.4	-5.4	5.5	16.3	-26.7
CCCC1Cc2c(sc3nc(SCc4ccc5ccccc5c4)nc(N)c23)CO1 (centres undefined)	-2.6	-0.1	2.1	-15.7	16.7
Cc1ccc(CNC(=O)C2(C)Cn3nc(-c4ccco4)cc3C(=O)N2Cc2ccccc2)cc1 (centres undefined)	-12.8	6.4	-61.3	-391.5	-81.4
c1ccc(COc2ncnc3scc(-c4ccccc4)c23)cc1	12.4	3.5	33.9*	-19.4	14.4
CC(C)c1cc(Nc2ccc(O)cc2)n2nc(-c3cccnc3)nc2n1	16.8	7.1	4.1	17.7	19.3
Cc1cccc(NS(=O)(=O)c2cc3[nH]c4c(c3cc2C)C(=O)CC(C)(C)C4)c1	1.8	7.1	4.0	20.2	36.4*
CC(=O)NC1CC2(CCN(C(=O)Cc3cnc[nH]3)CC2)Oc2ccccc21 (centres undefined)	-174.1	-0.4	-10.8	-23.8	-14.6
O=C(Nc1cccnc1)C1Cn2ccnc2C2(CCNCC2)O1 (centres undefined)	19.4	2.3	19.6	-24.3	-23.9
O=C(Nc1ccc2c(c1)OCO2)c1noc2c1CCc1sccc1-2	52.8*	17.3	12.9	-22.2	12.3
COc1cc(CCC(C)=O)ccc1OC(=O)c1ccc(Cl)cc1[N+](=O)[O-]	-110.1	3.3	3.6	-5.9	-21.1
COc1ccc(N2CCN(c3nc4c(c(=O)[nH]c(=O)n4C)n3CCSc3ncccn3)CC2)cc1	11.0	-0.6	17.1	25.1	23.8
CC(C)c1ccc(NC(=O)C2CCN(S(=O)(=O)c3cccc4cnccc34)CC2)cc1	-12.5	1.6	45.5*	4.7	-8.4
Cc1cc(C)cc(C(=O)OCc2cc(=O)oc3cc(C)ccc23)c1	2.1	-1.1	-10.3	-14.7	0.1
Cc1ccc(F)cc1NC1c2ncccc2C(=O)N1Cc1ccco1 (centres undefined)	-4.2	-10.9	-7.8	-24.0	-17.9
CCOc1ccc(-c2csc3ncn(CC(=O)NCc4ccccc4)c(=O)c23)cc1	-9.2	1.2	-5.7	-86.2	36.7*
CC(C)c1nc(CNC(=O)C2CCCCC2)no1	24.8	-0.5	6.3	10.3	36.5*
c1ccc(CNc2nn3c(-c4cccnc4)cnc3s2)cc1	-1.0	8.3	10.1	40.3*	31.7*
COC1=C2C[C@@H](C)C[C@H](OC)[C@H](O)[C@@H](C)/C=C(\C)[C@H](OC(N)=O)[C@@H](OC)/C=C\C=C(/C)C(=O)NC(=CC1=O)C2=O	-4.1	-7.3	6.3	-5.4	-1.7
O=C1COC2(CCN(Cc3nccs3)CC2)CN1Cc1ccccn1	-158.2	-5.8	-41.1	-84.2	-47.4
O=C(Cn1c(CSc2ccccc2)nc2ccccc21)Nc1ccccc1F	50.5*	9.6	64.5*	16.0	-4.5
O=C(Nc1ccccc1C(=O)O)c1ccc(CSCc2ccccc2)cc1	-17.8	51.1*	31.2*	-24.6	39.4*
COc1ccc(CNC(=O)COc2ccccc2-c2nnc(-c3ccccc3)o2)cc1	-17.7	-0.7	-4.2	-17.3	-5.7
Cc1cc(NC(=O)c2[nH]nc3c2CCc2ccccc2-3)no1	23.7	7.9	12.2	-30.5	64.4*
Cc1ccc2[nH]c(=O)c(-c3noc(CCC(=O)NC4CCCC4)n3)cc2c1	6.4	8.0	-30.6	-59.9	-67.4
SMILES	USP8 inh	USP10 inh	USP28 inh	USP30 inh	USP17 inh
COc1cccc(C(=O)Nc2cc3c4c(c2)CC(=O)N4CCC3)c1	65.1*	-1.2	33.0*	-18.3	16.8
Cn1nc(-c2ccccc2F)c2cc(C(=O)NCCc3ccc(S(N)(=O)=O)cc3)sc21	33.5*	7.1	21.8	31.9*	10.0
COc1ccc2cc(C(C)C(=O)NCc3cccc(NS(N)(=O)=O)c3)ccc2c1 (centres undefined)	45.5*	12.2	20.1	41.8*	6.4
Cc1cc(C(=O)CN2CCN(Cc3ccc4c(c3)OCO4)CC2)c(C)n1-c1ccc2c(c1)OCO2	21.1	-8.3	18.1	-15.6	54.6*
O=c1c2cnc(N3CCN(c4ccccc4)CC3)nc2ccn1Cc1cccnc1	9.8	1.7	9.7	16.6	13.6
Cc1ccc2c(c1)NC(CCC(=O)N1CCN(c3ccccc3F)CC1)=NS2(=O)=O	-9.3	0.4	2.9	17.3	-1.4
CCc1ccccc1NC(=O)Cn1c(=O)n(CC(=O)NCc2ccccc2Cl)c(=O)c2sccc21	38.2*	29.4	6.7	15.5	26.5
COc1cccc(NC(=O)c2ccc3noc(-c4ccc(Cl)cc4)c3c2)c1	2.9	14.3	-0.1	0.2	57.6*
CCCN1CCN(C(=O)c2ccc(-c3ccc(C(C)=O)cc3)o2)CC1	-8.5	0.6	-11.5	-17.4	-15.0
CC(=O)Nc1ccc(S(=O)(=O)N2CCCC(C(=O)Nc3cccc4ccccc34)C2)cc1 (centres undefined)	1.2	5.5	28.7	55.7*	25.5
CC1(C(N)=O)CN(C(=O)c2cc3ccccc3s2)CCO1 (centres undefined)	4.8	-0.4	-2.4	-4.2	5.1
CC1Cc2ccccc2N1Cc1cc[nH]c(=O)c1 (centres undefined)	45.2*	-9.4	-84.6	-310.8	-33.7
O=C(CSc1cn(CC(=O)N2CCCCC2)c2ccccc12)Nc1ccc(Cl)cc1	-0.8	5.5	6.5	27.0	37.5*
Cc1cccc(N2CCN(CCNC(=O)c3cc4c(s3)CS(=O)(=O)C4)CC2)c1C	-54.1	-3.7	39.6*	-45.1	-12.2
Cc1ccc(Cl)cc1-n1ncc2c1ncn1nc(C3CCCCC3)nc21	70.0*	-0.8	15.1	24.3	34.2*
COc1ccc(-c2csc(-c3nnn(-c4cc(OC)cc(OC)c4)c3N)n2)cc1	-4.0	-2.7	-5.8	-29.2	-15.0
COc1ccc(NC(=O)Cn2cnc3scc(-c4ccc(OC)cc4)c3c2=O)cc1	-13.4	-4.1	0.8	-63.4	44.7*
Cn1nc(Cn2ccnc2)c2c1CN(c1ncc(F)cn1)C2	-63.5	-6.1	3.6	-17.9	-14.9
COc1ccccc1N1CCN(C(CNC(=O)c2cccs2)c2cccnc2)CC1 (centres undefined)	-19.5	-2.8	-6.9	-21.3	-4.7
O=c1c2c(ccn1Cc1nc(C3CC3)no1)ccn2Cc1cccnc1	29.4	0.9	30.8*	9.9	8.2
Cc1ccc(Cl)cc1NC(=O)Cn1c(=O)n(CCC(=O)NC2CCCC2)c(=O)c2ccccc21	22.1	3.4	15.0	41.1*	23.2
c1cnc(N2CCC3(CCN(Cc4ccc5c(c4)OCO5)C3)CC2)nc1	-46.8	0.0	4.0	14.2	-9.8
Cc1cncc(C2CCCN(C(=O)CCc3c(C)n[nH]c3C)C2)n1 (centres undefined)	20.6	0.0	15.2	13.3	15.1
Cc1ccc(CNC(=O)c2c(O)c3cccc4c3n(c2=O)CC4)cc1	59.4*	0.3	-16.7	-14.4	-10.9
CCCCN(C(=O)c1cc2c(=O)n3cccc(C)c3nc2n1Cc1ccccc1)c1ccccc1	6.1	3.5	3.7	0.0	6.1
Cc1cccc(NC(=O)c2cc(-c3ccc(C)c(C)c3O)n[nH]2)c1	80.8*	25.8	27.8	76.0*	87.5*
O=C(CCC(=O)N(c1ccccc1)c1ccccc1)Nc1cccc(C(F)(F)F)c1	-31.6	10.3	15.4	33.5*	18.1

Source: PubChem BioAssay (Buhrlage Lab, Dana-Farber Cancer Institute and Novartis Institutes for BioMedical Research (Cambridge, Mass))
